# Only some compounds are listed: those with a hit (about 7.4% of all), similar ones and a draw of the others.
# Rab9 prom act: activates the Rab9 promoter | Huh7 Rab9 promoter-luciferase reporter, luminescence, 24 h | Potency, µM (top dose mostly 9.22 µM), hits mostly activators | 2.8% of 320,000 active | AID 485297; further: nearly all actives have a fitted effect of over 60% in size
#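 Quantitative HTS format; Huh7 Rab9-luciferase reporter cells (1500/well) receive compound 2 h post-plating, incubate 24 h at 37 °C, then get luciferase reagent for 10 min before luminescence reading.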
# FLuc modulator: inhibits or activates purified firefly luciferase, miR-21 counter-screen; P08659; purified FLuc, Km substrates, luminescence inhibition; Potency, µM (series often up to 57.5 µM), hits mostly inhibitors; 6.9% of 360,000 active; AID 588342; further: nearly all actives have a fitted effect of over 55% in size
# Target sequence (P08659 whole entry, looked up): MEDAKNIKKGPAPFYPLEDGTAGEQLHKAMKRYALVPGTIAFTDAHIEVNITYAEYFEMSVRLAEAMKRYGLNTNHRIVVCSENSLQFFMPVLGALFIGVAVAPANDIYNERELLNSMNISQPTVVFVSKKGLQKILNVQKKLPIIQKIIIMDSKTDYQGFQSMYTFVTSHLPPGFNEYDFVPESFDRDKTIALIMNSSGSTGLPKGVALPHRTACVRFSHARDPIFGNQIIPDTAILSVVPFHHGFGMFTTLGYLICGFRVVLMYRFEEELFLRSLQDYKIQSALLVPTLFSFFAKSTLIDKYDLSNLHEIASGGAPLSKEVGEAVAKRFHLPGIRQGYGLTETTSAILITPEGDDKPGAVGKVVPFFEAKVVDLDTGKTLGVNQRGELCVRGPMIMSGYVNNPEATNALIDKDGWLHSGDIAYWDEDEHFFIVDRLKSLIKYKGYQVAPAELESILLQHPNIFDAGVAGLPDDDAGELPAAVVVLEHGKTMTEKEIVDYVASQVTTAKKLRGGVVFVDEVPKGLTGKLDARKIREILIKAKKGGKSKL
#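 Purified P. pyralis luciferase, 10 nM final, with Km-level 10 uM D-luciferin and 10 uM ATP in 50 mM Tris acetate pH 7.5, 10 mM Mg acetate, 0.01% Tween-20, 0.05% BSA; 6-point qHTS titration about 60 µM downward; luminescence read.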
# SMN2 splice up: enhancers of SMN2 splice variant expression. HEK293 SMN2-luciferase splicing reporter, luminescence, 30-36 h. Potency, µM (top dose mostly 46.1 µM), hits mostly activators. 2.8% of 210,000 active; further: nearly all actives have a fitted effect of over 55% in size
#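 HEK293 cells carry an SMN2 […]–luciferase reporter in which exon 7 inclusion puts luciferase in frame. Cells were plated 10-12 h before compound addition, then incubated 30-36 h at 37C. ONE-Glo luminescence was read; sodium butyrate at 4.5 mM final served as control.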
# Luc counter: blocks Kinase-Glo luciferase, a counter-screen artifact. Kinase-Glo luciferase, ATP luminescence, 8 min. Q27757. 0.28% of 200,000 active. Potency, µM (top dose mostly 38.3 µM), actives largely listed as inhibitors. AID 1379; further: nearly all actives have a fitted effect of over 60% in size
#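 Luminescence was the read-out, taken after 8-minute incubation at ambient temperature. Luciferase turned over luciferin with 10 uM ATP in imidazole pH 7.2 buffer containing KCl, MgCl2, Tween 20 and BSA.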
# ELG1 genotox: induces genotoxicity in HEK293T cells with luciferase-tagged ELG1. HEK293T ELG1-luciferase reporter, luminescence, 16 h. Potency, µM (top dose mostly 46 µM), hits mostly activators. 1.3% of 330,000 active. AID 504466; further: nearly all actives have a fitted effect of over 60% in size
#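 After overnight (16 hr) compound treatment at 37 °C, ELG1-luciferase HEK293T cells were lysed with ONE-Glo; luminescence quantified 30 min later at room temperature.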
# NPC1 promoter act: NPC1 promoter activation; Huh7 NPC1 promoter luciferase reporter, 24 h; Potency, µM (titrated, usually from 9.22 µM), actives largely listed as activators; 2.4% of 320,000 active; AID 485313; further: nearly all actives have a fitted effect of over 60% in size
#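 Stably transfected Huh7 (NPC1 promoter→luciferase), 1500 cells/well in Opti-MEM + 10% FBS, 2 h settle, then compound 24 h at 37 °C. Luminescence after 10 min with Amplite reagent.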
# Numbers stand for hits; . = inactive; ? = inconclusive; / = no result given; [ ] = dose if it differs, or a comment. The call rests on the fitted dose curve; in most records, active means well fitted curve in the direction sought with a large enough effect; inconclusive means small, poorly fitted or top-dose-only effect, or another doubt; inactive means no such curve, though single readings can be large; an effect the other way counts as inactive or inconclusive.
SMILES,Rab9 prom act,FLuc modulator,SMN2 splice up,Luc counter,ELG1 genotox,NPC1 promoter act
COc1ccc(CNC(=O)c2ccc(Br)o2)cc1,.,.,.,.,.,.
O=C1NCCN/C1=C\C(=O)c1ccc(F)cc1,?,?,/,/,.,.
CCOC(=O)c1sc(NC(=O)c2ccc(=O)[nH]c2)nc1C,.,?,/,/,.,.
CCOC(=O)N1CCN(C(=O)CSc2nnc(COc3ccccc3)o2)CC1,.,.,4µM,.,.,.
COc1ccc2oc(C(=O)Nc3nc4ccc(S(C)(=O)=O)cc4s3)c(C)c2c1,.,?,/,/,.,.
CC(C)c1ccc(/C=N/NC(=O)CC(=O)NCc2ccccc2)cc1,.,?,.,.,.,.
Cc1ccc(N(C(=O)CNC(=O)c2ccco2)C(C(=O)NC2CCCC2)c2cccnc2)cc1F (centres undefined),.,.,/,/,.,.
CCOC(=O)CC(=O)CSc1ncnc2c1cnn2-c1ccccc1,?,24µM,.,.,?,?
Nc1ccc(-c2nc3c(ccc4ccccc43)[nH]2)cc1,?,2.4µM,/,/,?,?
COCC(C)n1c(C)cc(C(=O)CSc2nnnn2-c2ccc(O)cc2)c1C (centres undefined),.,21.3µM,.,.,.,.
Cc1ccc(OCCC(=O)OCC(=O)Nc2ccc(C)cc2Cl)cc1,.,.,/,/,.,.
Cc1ccc(NC(=O)COC(=O)c2ccccc2Nc2ccccc2)cc1,.,.,.,.,.,.
C/C(=N\NC(=O)c1ccco1)c1ccc(NC(=O)c2ccccc2)cc1,?,?,?,.,.,?
CC(=O)Cc1nsc(NC(=O)c2ccc(-c3cccc(C(F)(F)F)c3)o2)n1,.,9.5µM,?,.,.,.
Nc1ccc(NC(=O)NC2CCCCC2)cc1,?,?,/,.,?,.
Cc1cc(C(=O)CN2C(=O)C(=O)N(Cc3ccccc3)C2=O)c(C)n1-c1ccccc1F,.,19µM,.,.,.,.
COc1cccc(-n2ccnc2SCC(=O)Nc2c(C)cc(C)cc2C)c1,/,.,/,/,/,/
CCOC(=O)N/N=C\C=C\c1ccc2c(c1)OCO2,3.2µM,13µM,.[1.84 µM],.,?,?
O=C(NC1CCCCC1)C(=S)NCc1ccccc1,?,21µM,?,.,.,?
Cc1c(-c2nc3ccccc3[nH]2)cnn1C,.,?,/,/,.,.
CCOC(=O)NCc1ccc(S(=O)(=O)Nc2c(C)cccc2C)cc1,.,.,.,.,.,.
NCC1OC(OC2C(N)CC(N)[C@@H](O)[C@@H]2OC2O[C@H](CO)[C@@H](O[C@@H]3OC(CN)C(O)C(O)C3N)C2O)C(N)C(O)C1O (some centres undefined),/,/,.,.,/,/
CC1CCC2(CC1)Nc1ccccc1C(=O)N2c1ccccc1 (centres undefined),?,.,?,.,?,.
Cc1ccc(N2C(=O)c3n[nH]c(C)c3C2c2ccc(Cl)cc2)cc1 (centres undefined),/,9.5µM,?,/,/,/
CCn1nnnc1SCC(=O)c1ccc2c(c1)OCCO2,?,19µM,.,.,.,?
SMILES,Rab9 prom act,FLuc modulator,SMN2 splice up,Luc counter,ELG1 genotox,NPC1 promoter act
CS(=O)(=O)Nc1ccc(C2=NN(C(=O)c3ccco3)C(c3ccc(F)cc3)C2)cc1 (centres undefined),.,.,.,.,.,.
CCC1CCCCN1CCCNC(=O)c1ccc2c(=O)n(CCOC)c(=O)[nH]c2c1 (centres undefined),.,.,/,/,.,.
Cc1occc1C(=O)N/N=C/c1ccc2c(c1)OCO2,0.35µM,3.8µM,/,/,?,0.5µM
O=C1COc2ccc(-c3csc(NCCc4ccccc4)n3)cc2N1,.,27µM,.,.,.,.
CSc1nnc2c3ccccc3n(CCc3ccccc3)c2n1,.,.,3.98µM,.,.,.
CCOC(=O)Cn1cnc2c(cnn2-c2ccc(C)c(C)c2)c1=O,/,21µM,.,/,/,/
COc1ccc(CNC(=O)CCCCCNC(=O)N2CCn3c2nc2ccccc23)cc1,.,17µM,/,/,.,.
COc1ccccc1-n1cc(C(=O)NCC(=O)N2CCN(c3ccccc3)CC2)c2ccccc2c1=O,?,0.757µM,?,.,.,.
